Assay outcomes (PubChem BioAssay)
ALDH1A1 block – qHTS Assay for Inhibitors of Aldehyde Dehydrogenase 1 (ALDH1A1) | Purified ALDH1A1, NADH fluorescence, propionaldehyde substrate | Potency, µM (titrated, usually from 75.3 µM), inactives show top-dose activity, negative = inhibition, hits mostly inhibitors | 220,000 compounds, 7.3% hits | AID 1030, 2008;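 note: potency is the fitted concentration of half-maximal effect; plate controls were no enzyme wells and a reference inhibitor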
NPSR antagonist – qHTS Assay for Antagonists of the Neuropeptide S Receptor: cAMP Signal Transduction | Q6W5P4 | CHO-NPSR cells, cAMP TR-FRET, antagonist mode | Potency, µM (top dose mostly 38.3 µM), for the others: at the highest dose activity change, negative = inhibition, hits mostly inhibitors | 220,000 compounds, 1% hits | AID 1461, 2008; active = well fitted curve in the direction sought with a large enough effect; inconclusive = small, poorly fitted or top-dose-only effect, or another doubt; inactive = no such curve, though single readings can be large; an effect the other way counts as inactive or inconclusive; note: potency is the fitted concentration of half-maximal effect; nearly all actives have a fitted effect of over 50% in size
Target sequence (Q6W5P4 whole entry, looked up): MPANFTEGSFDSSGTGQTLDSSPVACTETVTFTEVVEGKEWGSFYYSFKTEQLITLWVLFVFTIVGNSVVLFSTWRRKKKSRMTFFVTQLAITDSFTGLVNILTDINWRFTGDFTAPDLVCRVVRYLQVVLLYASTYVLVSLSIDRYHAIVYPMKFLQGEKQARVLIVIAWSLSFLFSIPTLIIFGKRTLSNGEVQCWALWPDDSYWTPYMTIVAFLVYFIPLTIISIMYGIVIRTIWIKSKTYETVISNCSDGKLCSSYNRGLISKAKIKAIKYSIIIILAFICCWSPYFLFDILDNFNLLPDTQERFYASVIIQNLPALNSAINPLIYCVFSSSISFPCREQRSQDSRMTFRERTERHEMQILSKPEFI
Sfp PPTase inh – qHTS Assay for Inhibitors of Bacillus subtilis Sfp phosphopantetheinyl transferase (PPTase) | 4'-phosphopantetheinyl transferase ffp (Bacillus subtilis), Q9F4F7 | Biochemical Sfp PPTase activity, qHTS | Potency, µM, for inactives: largest response in the series, negative = inhibition, actives largely listed as inhibitors | 310,000 compounds, 3.5% hits | AID 1490, 2009; active = well fitted curve in the direction sought with a large enough effect; inconclusive = small, poorly fitted or top-dose-only effect, or another doubt; inactive = no such curve, though single readings can be large; an effect the other way counts as inactive or inconclusive;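 note: the enzyme is Sfp with the accession as filed and its product quenches rhodamine fluorescence; potency is the fitted concentration of half-maximal effect; 0% = enzyme reaction without inhibitor and -100% = no enzyme wells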
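Step 1, compound plus 15 nM Sfp-PPTase, 15 min, room temperature. Step 2, add rhodamine-CoA (5 uM) and BHQ-2-YbbR (12.5 uM). Step 3, read 525/598 nm fluorescence at 0 and 30 min.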
Coupling enz – qHTS Assay for Inhibitors of Fructose-1,6-bisphosphate Aldolase from Giardia Lamblia: Coupling assay counterscreen; coupling enzyme system counterscreen, AmpLite Red fluorescence; AID 2472, 2010; 290,000 compounds, 0.67% hits; activity change, negative = inhibition, % at 58.2 µM, hits read low; in the data active = activity change below about -30%
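Counterscreen of the coupled detection system alone, without aldolase: glyceraldehyde-3-phosphate coupling enzymes plus AmpLite Red readout. Compounds at 57.5 uM final, 10 min RT preincubation, 20 min RT reaction, fluorescence 525/598 nm.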
JMJD2E inh – qHTS Assay for Inhibitors of Human Jumonji Domain Containing 2E (JMJD2E) | Lysine-specific demethylase 4E (Homo sapiens), B2RXH2 | JMJD2E catalytic domain, FDH-coupled NADH fluorescence (FDH is formaldehyde dehydrogenase) | Potency, µM (titrated, usually from 57.1 µM), inactives show top-dose activity change, negative = inhibition, hits mostly inhibitors | 230,000 compounds, 1.6% hits | AID 2147, 2009;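 note: potency is the fitted concentration of half-maximal effect; 0% = wells with enzyme and -100% = buffer wells without enzyme; nearly all actives have a fitted effect of over 50% in size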
RGS12 GoLoco inh – qHTS Assay for Inhibitors of RGS12 GoLoco Motif Activity (Red Fluorophore). Gai1:RGS12 GoLoco peptide FP, rhodamine, 10 min. Potency, µM (highest dose often 61.6 µM), for the others: at the highest dose activity, negative = inhibition, actives largely listed as inhibitors. 230,000 compounds, 0.44% hits. AID 880, 2007; active = well fitted inhibition curve with a large enough effect, not every such curve was filed as active; inactive = no such curve, though single readings can be large or run the other way; note: potency is the fitted concentration of half-maximal effect; nearly all actives have a fitted effect of over 30% in size
Target sequence (P63096 whole entry, looked up): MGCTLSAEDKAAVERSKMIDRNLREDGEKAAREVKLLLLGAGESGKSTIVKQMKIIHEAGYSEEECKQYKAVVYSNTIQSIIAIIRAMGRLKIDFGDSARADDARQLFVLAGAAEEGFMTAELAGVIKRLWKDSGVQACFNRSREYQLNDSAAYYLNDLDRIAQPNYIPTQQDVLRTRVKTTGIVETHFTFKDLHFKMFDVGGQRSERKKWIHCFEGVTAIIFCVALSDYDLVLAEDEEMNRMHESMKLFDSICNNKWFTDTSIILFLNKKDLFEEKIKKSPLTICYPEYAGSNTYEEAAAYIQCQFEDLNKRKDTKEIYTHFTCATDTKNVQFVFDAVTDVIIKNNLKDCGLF
Starred values were filed as active, the others as inactive; [ ] = remark or other dose. This is a sample that favours compounds with a hit; in the whole collection about 8.5% have one here. Unless noted, calls come from the whole dose curve; as a rule, active = well fitted inhibition curve with a large enough effect (not every such curve was filed as active); inconclusive = small, poorly fitted or top-dose-only effect, or another doubt; inactive = no such curve, though single readings can be large or run the other way. Unless noted, % is set by controls: 0 for no effect and ±100 for the full control effect.

How did COc1ccc(N2C(=NC(=O)C3CCCCC3)SC3CS(=O)(=O)CC32)c(OC)c1 (stereo not drawn) do in these assays?
Sfp PPTase inh: 13%

How did CC(=O)OC[C@@]1(O)C[C@]23CCC4c5ccoc5CC[C@@]4(C)C2CCC1C3 (stereo partly drawn) do in these assays?
ALDH1A1 block: -2%; Sfp PPTase inh: 20%; Coupling enz: -1; JMJD2E inh: -5%; RGS12 GoLoco inh: -1%

Results for CCCn1c(SCC(=O)Nc2ccccc2-c2ccccc2)nnc1-c1ccoc1C ?
ALDH1A1 block: 32µM*; NPSR antagonist: inconclusive; Sfp PPTase inh: -7%; Coupling enz: 2; JMJD2E inh: 2%; RGS12 GoLoco inh: -1%

Results for COc1cc2nc(N3CCN(C(=O)[C@H]4CCCO4)CC3)nc(N)c2cc1OC ?
ALDH1A1 block: inconclusive; Sfp PPTase inh: -1%; Coupling enz: -1; JMJD2E inh: inconclusive; RGS12 GoLoco inh: 2%

Results for CCN1/C(=C/c2ccc3cc(C)cc(C)c3[n+]2CC)Sc2cc(C)ccc21 ?
ALDH1A1 block: 20µM*; NPSR antagonist: -40%; Sfp PPTase inh: 10µM*; Coupling enz: 1; JMJD2E inh: inconclusive; RGS12 GoLoco inh: 129%

Results for CCOC(=O)c1oc2ccc(/C=N/O)c(Cl)c2c1C ?
ALDH1A1 block: 2%; NPSR antagonist: 12%; Sfp PPTase inh: 18%; Coupling enz: 1; JMJD2E inh: -3%; RGS12 GoLoco inh: -7%

How did Cc1ccc(C)c(NCC(=O)c2ccc(Cl)cc2)c1 do in these assays?
Sfp PPTase inh: -11%; Coupling enz: -1

Results for COc1ccc(S(=O)(=O)n2nc(C)cc2C)cc1OC ?
Sfp PPTase inh: 8%; Coupling enz: 1

Results for CN(C#N)c1nc(Cl)nc(Nc2cccc(Cl)c2)n1 ?
ALDH1A1 block: 4µM*; NPSR antagonist: -12%; Sfp PPTase inh: 0%; Coupling enz: 4; JMJD2E inh: -3%; RGS12 GoLoco inh: 7%

Results for COC(=O)C(C)Sc1nc2c(c(=O)[nH]c(=O)n2C)n1CCC(C)C (stereo not drawn) ?
ALDH1A1 block: inconclusive; NPSR antagonist: -25%[46.1 µM]; Sfp PPTase inh: -8%; Coupling enz: 4; JMJD2E inh: -5%; RGS12 GoLoco inh: -3%

What do the screens show for `COc1ccccc1-c1cncnc1NCc1cnc(C)cn1`?
ALDH1A1 block: inconclusive; Sfp PPTase inh: 79µM*; Coupling enz: 0; RGS12 GoLoco inh: -14%

Results for N#Cc1ccccc1Sc1ccccc1N ?
ALDH1A1 block: 0%; NPSR antagonist: -12%[46.1 µM]; Sfp PPTase inh: -2%; Coupling enz: -4; JMJD2E inh: -3%; RGS12 GoLoco inh: 6%

How did O=[N+]([O-])c1cccc(/C=C2\CCC(/C=N/Nc3ccc4ccccc4n3)=C2N2CCOCC2)c1 do in these assays?
ALDH1A1 block: inconclusive; NPSR antagonist: -12%; Sfp PPTase inh: 24%; Coupling enz: 3; JMJD2E inh: -3%; RGS12 GoLoco inh: 14%

What do the screens show for `O=C1C=CC2=C3c4cc(O)c(O)cc4C[C@@]3(O)COC2=C1`?
ALDH1A1 block: -1%; Sfp PPTase inh: 32µM*; Coupling enz: -9; JMJD2E inh: 16µM*; RGS12 GoLoco inh: 0.35µM*

Results for CCOC(=O)C1CCCN(C/C(O)=C(\C#N)c2nc(-c3ccccc3)cs2)C1 (stereo not drawn) ?
ALDH1A1 block: 32µM*; NPSR antagonist: -13%[46.1 µM]; Sfp PPTase inh: 5%; Coupling enz: 0; JMJD2E inh: 0%; RGS12 GoLoco inh: 71%

How did O=C(/C=C\c1ccc(-c2cccc([N+](=O)[O-])c2)o1)N1CCOCC1 do in these assays?
ALDH1A1 block: inconclusive; NPSR antagonist: 38%; Sfp PPTase inh: 20µM*; Coupling enz: 2; JMJD2E inh: 16µM*; RGS12 GoLoco inh: -8%

How did CSc1nnc(NC(=O)c2cc(=O)c3cc(C)cc(C)c3o2)s1 do in these assays?
NPSR antagonist: 26%[7.67 µM]; Sfp PPTase inh: -11%; Coupling enz: -4; JMJD2E inh: 0%; RGS12 GoLoco inh: 12%

Results for CCOc1ccc(NC(=S)NNC(=S)Nc2cccc(C(F)(F)F)c2)cc1 ?
ALDH1A1 block: 1.3µM*; NPSR antagonist: 26%; Sfp PPTase inh: 35µM*; Coupling enz: -3; JMJD2E inh: -16%; RGS12 GoLoco inh: 9%

What do the screens show for `COc1ccc(NC(=O)/C=C/C(=O)O)c([N+](=O)[O-])c1`?
ALDH1A1 block: 19µM*; NPSR antagonist: -14%; Sfp PPTase inh: -13%; Coupling enz: 4; JMJD2E inh: -11%; RGS12 GoLoco inh: -12%

What do the screens show for `O=C(Nc1nccs1)c1ccc(-c2ccc(Cl)cc2)o1`?
ALDH1A1 block: -12%; NPSR antagonist: -24%; Sfp PPTase inh: -4%; Coupling enz: 1; JMJD2E inh: inconclusive; RGS12 GoLoco inh: 22%

Results for CC(C)(O)C(=O)NNC(=S)Nc1cccc(C(F)(F)F)c1 ?
ALDH1A1 block: inconclusive; NPSR antagonist: 0%; Sfp PPTase inh: 8%; Coupling enz: 5; JMJD2E inh: -25%; RGS12 GoLoco inh: 5%

How did CCOC(=O)c1c(NC(=O)C(Sc2ccccc2)c2ccccc2)sc(C(=O)N(C)C)c1C (stereo not drawn) do in these assays?
ALDH1A1 block: -10%; NPSR antagonist: inconclusive; Sfp PPTase inh: -8%; Coupling enz: -9; JMJD2E inh: -7%; RGS12 GoLoco inh: -5%

How did O=C1C(=Cc2ccc(Br)o2)C(=O)c2ccccc21 do in these assays?
ALDH1A1 block: -4%; NPSR antagonist: -16%; Sfp PPTase inh: 56µM*; Coupling enz: 1; JMJD2E inh: -13%; RGS12 GoLoco inh: -10%

Results for COc1cc2c(C#N)c(N3CCOCC3)nc(N)c2c(N)n1 ?
ALDH1A1 block: inconclusive; NPSR antagonist: 8%[46.1 µM]; Sfp PPTase inh: -16%; Coupling enz: -52*; JMJD2E inh: inconclusive; RGS12 GoLoco inh: 18%

What do the screens show for `O=C(Nc1c(F)cccc1F)c1ccc2c(c1)CCN2S(=O)(=O)c1ccccc1`?
Sfp PPTase inh: -3%; Coupling enz: 0

What do the screens show for `CN(CCn1ccnc1)Cc1cn(-c2ccccc2)nc1-c1ccc2c(c1)OCO2`?
ALDH1A1 block: inconclusive; NPSR antagonist: 14%; Sfp PPTase inh: 12%; Coupling enz: 0; JMJD2E inh: inconclusive; RGS12 GoLoco inh: -1%

How did Cc1cccc(NC(=O)CCS(=O)(=O)c2cccc3nsnc23)c1C do in these assays?
ALDH1A1 block: 25µM*; NPSR antagonist: -9%[46.1 µM]; Sfp PPTase inh: inconclusive; Coupling enz: -1; JMJD2E inh: 1%; RGS12 GoLoco inh: 3%
